Experimental data: the supplement of paper PMC6897291

Assays:
[1] = tested on: U-2932; assay: growth inhibition by drug alone (1 - RLU/untreated control) (fraction); higher = stronger inhibition; conditions: 177Lu-lilotomab satetraxetan 0 ug/ml
How it was run: (§1)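 Compound doses on the pre-printed Selleck Cambridge Cancer Compound library plates were 10/100 nM for RIVA cells and 10/1,000 nM for U-2932 cells, seeded at 3,000 cells/well. Before seeding, cells were washed after 18 h with or without a radiolabelled anti-CD37 antibody conjugate (~600 MBq/mg; 0.5 µg/ml RIVA, 1 µg/ml U-2932). Growth inhibition was derived from RealTime-Glo luminescence relative to untreated no-drug control wells. Readings were taken daily starting on day 3, each after 1 h at 37°C, and each well's RLU was divided by the mean of 48 such wells per plate and subtracted from 1.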

[2] = tested on: RIVA; assay: as above; conditions: 177Lu-lilotomab satetraxetan 0 ug/ml
How it was run: as §1

[3] = tested on: U-2932; assay: growth inhibition by drug plus 177Lu-lilotomab satetraxetan (1 - RLU/untreated control) (fraction); higher = stronger inhibition; conditions: 177Lu-lilotomab satetraxetan 1 ug/ml
How it was run: as §1

[4] = tested on: RIVA; assay: as above; conditions: 177Lu-lilotomab satetraxetan 0.5 ug/ml
How it was run: as §1

Structure (SMILES) | growth inhibition by drug alone ([1]; 10 nM, time (day): 3) | growth inhibition by drug alone ([1]; 10 nM, time (day): 4) | growth inhibition by drug alone ([1]; 10 nM, time (day): 5) | growth inhibition by drug alone ([1]; 10 nM, time (day): 6) | growth inhibition by drug alone ([1]; 1000 nM, time (day): 3) | growth inhibition by drug alone ([1]; 1000 nM, time (day): 4) | growth inhibition by drug alone ([1]; 1000 nM, time (day): 5) | growth inhibition by drug alone ([1]; 1000 nM, time (day): 6) | growth inhibition by drug alone ([2]; 10 nM, time (day): 3) | growth inhibition by drug alone ([2]; 10 nM, time (day): 4) | growth inhibition by drug alone ([2]; 10 nM, time (day): 5) | growth inhibition by drug alone ([2]; 10 nM, time (day): 6) | growth inhibition by drug alone ([2]; 100 nM, time (day): 3) | growth inhibition by drug alone ([2]; 100 nM, time (day): 4) | growth inhibition by drug alone ([2]; 100 nM, time (day): 5) | growth inhibition by drug alone ([2]; 100 nM, time (day): 6) | growth inhibition by drug plus 177Lu-lilotomab satetraxetan ([3]; 10 nM, time (day): 3) | growth inhibition by drug plus 177Lu-lilotomab satetraxetan ([3]; 10 nM, time (day): 4) | growth inhibition by drug plus 177Lu-lilotomab satetraxetan ([3]; 10 nM, time (day): 5) | growth inhibition by drug plus 177Lu-lilotomab satetraxetan ([3]; 10 nM, time (day): 6) | growth inhibition by drug plus 177Lu-lilotomab satetraxetan ([3]; 1000 nM, time (day): 3) | growth inhibition by drug plus 177Lu-lilotomab satetraxetan ([3]; 1000 nM, time (day): 4) | growth inhibition by drug plus 177Lu-lilotomab satetraxetan ([3]; 1000 nM, time (day): 5) | growth inhibition by drug plus 177Lu-lilotomab satetraxetan ([3]; 1000 nM, time (day): 6) | growth inhibition by drug plus 177Lu-lilotomab satetraxetan ([4]; 10 nM, time (day): 3) | growth inhibition by drug plus 177Lu-lilotomab satetraxetan ([4]; 10 nM, time (day): 4) | growth inhibition by drug plus 177Lu-lilotomab satetraxetan ([4]; 10 nM, time (day): 5) | growth inhibition by drug plus 177Lu-lilotomab satetraxetan ([4]; 10 nM, time (day): 6) | growth inhibition by drug plus 177Lu-lilotomab satetraxetan ([4]; 100 nM, time (day): 3) | growth inhibition by drug plus 177Lu-lilotomab satetraxetan ([4]; 100 nM, time (day): 4) | growth inhibition by drug plus 177Lu-lilotomab satetraxetan ([4]; 100 nM, time (day): 5) | growth inhibition by drug plus 177Lu-lilotomab satetraxetan ([4]; 100 nM, time (day): 6)
CCc1cncnc1N1CCN(Cc2nc3ccc(C(F)(F)F)cc3[nH]2)CC1 | 0.0983 | 0.0884 | -0.0751 | -0.108 | 0.0626 | 0.102 | 0.0246 | -0.253 | 0.00505 | -0.0231 | -0.0829 | -0.347 | -0.0601 | -0.0865 | -0.0867 | -0.192 | 0.00491 | 0.0254 | 0.0426 | 0.0627 | -0.00879 | 0.086 | 0.0686 | 0.0567 | 0.505 | 0.583 | 0.59 | 0.587 | 0.49 | 0.55 | 0.542 | 0.514
CCCS(=O)(=O)Nc1ccc(F)c(C(=O)c2c[nH]c3ncc(-c4ccc(Cl)cc4)cc23)c1F [Vemurafenib (PLX4032)] | 0.026 | -4.15e-06 | -0.0629 | -0.147 | -0.152 | -0.0928 | -0.16 | -0.291 | -0.0219 | -0.0744 | -0.165 | -0.55 | -0.231 | -0.206 | -0.219 | -0.345 | -0.0121 | 0.00305 | 0.0511 | 0.0873 | -0.143 | -0.047 | -0.0561 | 0.06 | 0.42 | 0.546 | 0.561 | 0.576 | 0.432 | 0.531 | 0.539 | 0.524
COc1cc(Nc2ncc(F)c(Nc3ccc4c(n3)NC(=O)C(C)(C)O4)n2)cc(OC)c1OC [R406(free base)] | 0.0274 | -0.00454 | -0.0695 | -0.162 | 0.0655 | 0.0291 | -0.0439 | 0.00754 | 0.0167 | -0.0293 | -0.017 | -0.0464 | -0.368 | -0.333 | -0.353 | -0.462 | -0.0151 | 0.0369 | 0.0816 | 0.0813 | 0.069 | 0.0868 | 0.096 | 0.227 | 0.577 | 0.592 | 0.602 | 0.605 | 0.471 | 0.564 | 0.581 | 0.575
O=C(/C=C/c1cccc(S(=O)(=O)Nc2ccccc2)c1)NO [Belinostat (PXD101)] | 0.222 | 0.196 | 0.137 | 0.152 | 0.961 | 0.964 | 0.974 | 0.979 | 0.107 | 0.129 | 0.11 | 0.00837 | 0.884 | 0.83 | 0.818 | 0.796 | 0.0215 | 0.0654 | 0.0711 | 0.0685 | 0.961 | 0.975 | 0.984 | 0.988 | – | – | – | – | – | – | – | –
